Cruzain inh noDet = cruzain (T. cruzi) inhibition without detergent | Potency, µM, for inactives: max response, negative = inhibition, actives largely listed as inhibitors | actives 2.3% (n = 200,000) | P25779 | AID 1476 | purified cruzain, Z-FR-AMC fluorescence, no detergent;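 also: plate controls were enzyme without inhibitor for no effect and buffer without enzyme for full effect; nearly all actives have a fitted effect of over 40% in size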
Target sequence (P25779 123-467 limits assumed): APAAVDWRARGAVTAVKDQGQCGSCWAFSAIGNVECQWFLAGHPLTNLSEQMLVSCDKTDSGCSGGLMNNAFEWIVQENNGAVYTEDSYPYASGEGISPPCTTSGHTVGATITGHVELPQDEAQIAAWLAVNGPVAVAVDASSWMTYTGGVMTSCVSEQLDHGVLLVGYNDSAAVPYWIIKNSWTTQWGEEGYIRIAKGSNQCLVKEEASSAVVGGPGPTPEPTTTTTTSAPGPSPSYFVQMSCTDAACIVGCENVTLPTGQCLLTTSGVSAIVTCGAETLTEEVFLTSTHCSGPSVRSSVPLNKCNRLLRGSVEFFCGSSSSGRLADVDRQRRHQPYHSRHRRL
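Purified cruzain at 1.5 nM, pre-incubated 15 min with compound at room temperature in 100 mM sodium acetate pH 5.5, 5 mM DTT, 0.00005% Triton X-100. Reaction started with 2 uM Z-FR-AMC; AMC fluorescence increase over 60 s gives rate.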
Cruzain inh Det = blocks cruzain activity in presence of Triton detergent. Potency, µM, without a hit: max response, negative = inhibition, hits mostly inhibitors. purified cruzain, Z-FR-AMC fluorescence, 0.01% Triton. actives 0.43% (n = 200,000);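 also: plate controls were neutral wells for no effect and buffer without enzyme for full effect; nearly all actives have a fitted effect of over 40% in size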
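Cysteine protease activity tested under reducing, mildly acidic conditions (100 mM sodium acetate pH 5.5, 5 mM DTT) plus 0.01% Triton X-100. Cruzain 1.5 nM; substrate Z-FR-AMC 2 uM; 15 min compound preincubation at room temperature.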
Active calls of the source: *; ? = inconclusive. Hits are enriched below; roughly 2.4% of the tested compounds scored in any of these assays. Calls follow the shape of the dose curve; as a rule, active = well fitted curve in the direction sought with a large enough effect; inconclusive = small, poorly fitted or top-dose-only effect, or another doubt; inactive = no such curve, though single readings can be large; an effect the other way counts as inactive or inconclusive. Potency is read from the fitted curve at half-maximal effect.

SMILES	Cruzain inh noDet	Cruzain inh Det
CCN(CC)CCSc1nnc2c3cc(F)ccc3n(CC)c2n1	25.1µM*	25.1µM*
CC(=O)Nc1cccc(NC(=O)c2c(-c3ccccc3)c(-c3ccccc3)nn(C)c2=O)c1	?	-0.4%
CC(C)(C)c1ccc(C(=O)Nc2ccc(C=C(C#N)C#N)cc2)cc1	31.6µM*	-5.7%
Cc1cc(C(=O)COC(=O)Cc2n[nH]c(=O)c3ccccc23)c(C)n1-c1ccc2c(c1)OCCO2	15.8µM*	-3.6%
CCn1c(C(=O)NCc2ccc(F)cc2)cc2oc3ccccc3c21	-5.3%	-9.5%
Cc1cccc(Cn2c(CNS(=O)(=O)c3ccc(C(C)C)cc3)nc3cccnc32)c1	-0.2%	-2.6%
CCc1ccc(NCc2cc3cc4c(cc3n(CC(=O)Nc3ccccc3Cl)c2=O)OCO4)cc1	-6.3%	-3.8%
Cn1cnc2c(=O)oc3ccc(S(=O)(=O)N4CCN(c5cccc(C(F)(F)F)c5)CC4)cc3c21	12.0%	-0.5%
CC(=O)C1=NN(c2ccccc2)C2(S1)S/C(=C\c1ccccc1)C(=O)N2c1ccccc1 (stereo not given)	10µM*	2.0%
FC(F)(F)c1ccc(C2[C@H]3CN(Cc4ccc(-c5ccccc5)cc4)[C@H](c4ccccc4)C34CC2(c2cccnc2)C4)cc1 (stereo not given in full)	-6.4%	7.0%
O=C(O)C(Cl)(c1ccccc1)c1ccccc1	8.4%	0.1%
O=C(Nc1ccc(N2CCCC2)cc1)c1cccc(F)c1	?	-14.4%
CC1=C(C(=O)Nc2ccccc2)C(c2ccco2)C(C#N)=C(SCC(=O)OC(C)C)N1 (stereo not given)	-8.6%	-8.9%
CNC(=O)C1CCC(Cn2c(=O)c3sccc3n(CC(=O)NCc3ccccc3)c2=O)CC1 (stereo not given)	8.6%	1.6%
COc1cccc(Nc2ncc3nc(-c4cccs4)c(=O)n(Cc4cccs4)c3n2)c1	5.01µM*	2.1%
O=C(O)c1cccc(Cl)c1Cl	3.7%	6.2%
COc1ccc(-n2c(=O)c(-c3cccs3)nc3cnc(Nc4ccccc4)nc32)cc1	4.7%	-0.5%
COC(=O)c1cccc(C23CC4(C2)[C@H](CN(Cc2ccc(-c5ccccc5)cc2)[C@@H]4c2ccccc2)C3c2ccc(C(F)(F)F)cc2)c1 (stereo not given in full)	25.1µM*	-1.9%
CCOc1ccccc1CNC(=O)C1CCN(C(=O)N2CC(CC)Oc3ccc(C)cc32)CC1 (stereo not given)	?	-6.9%
CC(=O)c1cccc(NC(=O)c2ccc3c(c2)N(Cc2ccc(C)cc2)CCS3)c1	12.6µM*	-12.9%
COc1ccc(CNC(=O)Cc2c(C)c3c(cc(C)c4c(C)coc43)oc2=O)cc1	8.7%	-0.2%
Cc1ccc(NC(=S)NC(NC(=O)c2ccco2)C(Cl)(Cl)Cl)cc1 (stereo not given)	15.0%	4.47µM*
COc1ccc(CCNC(=O)C(C)n2nc(C)c3sc4ccccc4c3c2=O)c(OC)c1 (stereo not given)	-15.8%	?
O=S(=O)(Nc1ccc(N2CCOCC2)cc1)c1ccc2ccccc2c1	-2.0%	-7.2%
Cc1ccc(NC(=O)c2c(Nc3ccccc3C)sc(C(=O)c3ccccc3)c2N)cc1	6.31µM*	-1.4%
SMILES	Cruzain inh noDet	Cruzain inh Det
Cn1c(N)c(C(=O)COC(=O)c2cc(-c3ccccc3)nc3ccccc23)c(=O)n(C)c1=O	?	0.1%
NNc1nc(-c2ccccc2)cc(-c2ccccc2O)n1	15.8µM*	-5.3%
CCNC(=O)CC1C(=O)N(c2ccc(F)cc2)C(=O)N1Cc1ccc(OC)c(OC)c1 (stereo not given)	0.9%	3.1%
Nc1nc(N)c2nn(-c3ccc(C(=O)O)cc3)nc2n1	4.0%	-1.2%
Cc1cc(C(=O)CSc2nc(N)cc(=O)[nH]2)c(C)n1CCc1ccc(F)cc1	25.1µM*	1.0%
CC(C)CNc1nc2ncnc(N)c2[nH]1	1.7%	3.8%
Cn1c(=O)[nH]c(=O)c2c1nc(N1CCOCC1)n2Cc1ccccc1	1.0%	-2.4%
O=C(O)CCC(=O)Nc1cccc(C(=O)Nc2cccc(Cl)c2)c1	7.5%	-0.1%
N#C/C(=C\c1ccc(-c2ccc([N+](=O)[O-])cc2Br)o1)C(=O)N1CCN(c2ccccc2)CC1	12.6µM*	-4.3%
CCCn1c2ccc(C)cc2c2nnc(SCCN3CCCCC3)nc21	?	14.1µM*
Cc1ccc(C)c(Cn2c(SCC(=O)N(C)Cc3ccccc3)nc3ccccc32)c1	9.3%	-3.2%
Cc1ccc([N+](=O)[O-])cc1S(=O)(=O)N(C(=O)c1ccncc1)c1ccc2oc3c(c2c1)CCCC3	12.6µM*	-1.6%
CCOc1ccc(-n2cc(-c3ccccc3)c3c(N4CCC(C)CC4)ncnc32)cc1	-14.8%	0.7%
CN1CCC[C@@H]1c1cccnc1.O=C(O)c1ccccc1O.O=C([OH2+])c1ccccc1O.O=C([OH2+])c1ccccc1O.[Mn]	-1.4%	0.6%
CC(=O)C1=C(C)NC(SCC(=O)c2ccc(Cl)c(Cl)c2)=C(C#N)C1c1ccco1 (stereo not given)	?	-20.2%
Cc1cccc(C(=O)N=c2c(C#N)cc3c(=O)n4cccc(C)c4nc3n2Cc2ccco2)c1	15.8µM*	8.91µM*
O=C(O)C[C@@H](C(=O)O)c1ccccc1[N+](=O)[O-]	11.0%	3.2%
Cc1ccc(-n2nc3c(c2NC(=O)c2ccc4c(c2)OCO4)CS(=O)C3)cc1 (stereo not given)	-4.8%	-2.7%
COc1ccccc1Nc1nc(-c2cccc(N3C(=O)c4ccccc4C3=O)c2)cs1	7.94µM*	-3.0%
COc1cc(-c2nc(Cn3nnc(C(=O)Nc4cc(C)cc(C)c4)c3C)c(C)o2)cc(OC)c1OC	?	-0.4%
COc1ccc(NC(=O)CSc2ncc(-c3ccc(F)cc3)n2Cc2ccco2)cc1	25.2%	-8.8%
COCCCNC(=O)c1ccc(Cn2c(=O)c3cccn3c3cccnc32)cc1	5.7%	-4.2%
Cc1cccc(CNC(=O)CN2CC(C)Sc3ccccc32)c1 (stereo not given)	-1.9%	-1.7%
C=C1C[C@@]23C[C@]1(O)CC[C@@H]2[C@]12C=C[C@@H](O)[C@](C)(C(=O)O1)[C@H]2[C@H]3C(=O)O	-16.4%	0.0%
COc1ccccc1/C=N/NC(=O)c1ccccc1NS(=O)(=O)c1ccc(C)cc1	-0.6%	-8.4%
SMILES	Cruzain inh noDet	Cruzain inh Det
Cc1ccc(C(=O)Nc2onc3c2CCCC3)cc1	-6.8%	-3.6%
COc1cccc2cc(C(=O)Nc3ccc(CC(=O)O)cc3)c(=O)oc12	-14.3%	-3.1%
O=C(Nc1ccccc1F)c1ccc(CNS(=O)(=O)c2cccc(C(F)(F)F)c2)cc1	?	3.3%
Cc1cccc2cc(C#N)c(SCC(=O)NCC3CCCO3)nc12 (stereo not given)	-16.1%	2.4%
c1ccc(-c2nc(CSc3nnnn3-c3ccccc3)cs2)cc1	-1.7%	-1.3%
CCCCc1ccc(NC(=O)COc2ccc(C(=O)Nc3ccccc3C)cc2)cc1	31.6µM*	5.6%
CCOC(=O)c1ccc(N2C(=O)c3n[nH]c(-c4cccs4)c3C2c2ccc(OCC)cc2)cc1 (stereo not given)	?	-3.1%
COCCNc1oc(-c2ccc(F)cc2)nc1C#N	0.5%	-1.9%
Cc1ccn2c(c1)nc(=O)c1cc(S(=O)(=O)N3CCC(C)CC3)c(Cl)cc12	-2.8%	2.0%
Cc1ccccc1Oc1ncnc2oc(-c3ccccc3)cc12	-5.1%	-7.7%
O=C(Nn1c(O)c(C=C2N=c3ccccc3=N2)sc1=S)c1ccccc1	-6.6%	-1.5%
NC(=O)c1ccc(NC(=O)COC(=O)c2c3c(nc4ccccc24)/C(=C\c2cccs2)CCC3)cc1	?	-2.2%
Cc1ccc(N2C(=O)CS(=O)(=O)C23C(=O)N(Cc2ccccc2F)c2ccccc23)cc1Cl (stereo not given)	1.26µM*	-4.6%
CCN(C(=O)Cn1cc(C(=O)c2ccc(F)cc2)c(=O)c2ccc(C)nc21)c1cccc(C)c1	9.6%	-8.1%
CC(C)NS(=O)(=O)c1ccc2nc(NC(=O)c3cncc(Br)c3)sc2c1	8.3%	1.0%
C=C1CC[C@H](O)C/C1=C/C=C1\CCC[C@]2(C)[C@H]1CC[C@H]2[C@@H](C)/C=C\[C@@H](C)C(C)C	10.8%	3.2%
O=C(c1ccccc1)N1CCn2c(nc3ccccc32)C1	-8.1%	0.1%
